Screening results deposited in PubChem BioAssay by National Center for Advancing Translational Sciences (NCATS).
Sm TGR block: inhibitors of Schistosoma mansoni thioredoxin glutathione reductase; Q962Y6; purified TGR, DTNB reduction, TNB absorbance 405 nm; 360,000 tested, 3% active; AID 485364; Potency, µM (titrated, usually from 114 µM), without a hit: at the top dose activity change, negative = inhibition, hits mostly inhibitors; note: nearly all actives have a fitted effect of over 60% in size
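First, TGR (20 nM dispensed) and NADPH were mixed with compound. Second, a 15 min room-temperature incubation followed. Third, further NADPH and then DTNB were added to start the reaction. Finally, TNB absorbance was monitored kinetically.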
FBPA Giardia inh: blocks Giardia fructose-bisphosphate aldolase activity. purified Giardia FBPA. Potency, µM (titrated, usually from 59.6 µM), without a hit: at the top dose activity, negative = inhibition, most hits filed as inhibitors. AID 2451. A8B2U2. 290,000 tested, 0.71% active; note: nearly all actives have a fitted effect of over 55% in size
Target sequence (A8B2U2 whole entry, looked up): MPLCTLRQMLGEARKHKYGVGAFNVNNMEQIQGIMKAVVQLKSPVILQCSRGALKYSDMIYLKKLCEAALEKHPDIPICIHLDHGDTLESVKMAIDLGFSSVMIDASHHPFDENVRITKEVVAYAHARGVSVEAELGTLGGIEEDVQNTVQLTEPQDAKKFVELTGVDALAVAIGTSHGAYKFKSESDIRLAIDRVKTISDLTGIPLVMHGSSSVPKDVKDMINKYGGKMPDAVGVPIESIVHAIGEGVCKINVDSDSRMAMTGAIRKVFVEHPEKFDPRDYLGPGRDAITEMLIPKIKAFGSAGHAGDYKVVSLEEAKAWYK
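40 nM FBPA preincubated 10 min at RT with compound (up to 57.5 uM final), then substrate plus GAPDH/TPI/NAD/arsenate coupling and diaphorase/resazurin added. Fluorescence read after 20 min at RT, 525/598 nm.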
AmpC inh no detg: blocks E. coli AmpC beta-lactamase in detergent-free assay | AID 485341 | Potency, µM (series often up to 57.1 µM), without a hit: at the top dose activity change, negative = inhibition, usual class: inhibitors | AmpC nitrocefin hydrolysis, absorbance 480 nm, 0.0001% Triton | 330,000 tested, 0.52% active | P00811;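 note: plate controls were no compound for no effect and no enzyme for full effect; nearly all actives have a fitted effect of over 20% in size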
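AmpC (5.3 nM in the dispensed reagent) in 20 mM phosphate pH 7.0 with 0.01% (detergent screen) or 0.0001% Triton X-100 was preincubated with compounds for 15 min at room temperature. Nitrocefin was then added from an 800 uM solution, and hydrolysis was followed at 480 nm.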
AmpC inh detg: inhibitors of E. coli AmpC beta-lactamase with detergent. P00811. AmpC hydrolysis of nitrocefin, absorbance 480 nm, 0.01% Triton. Potency, µM (series often up to 114 µM), without a hit: at the highest dose activity change, negative = inhibition, hits mostly inhibitors. 370,000 tested, 0.041% active;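 note: 0% = no-compound wells and -100% = no-enzyme wells; nearly all actives have a fitted effect of over 25% in size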
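AmpC (5.3 nM in the dispensed reagent) in 20 mM phosphate pH 7.0 with 0.01% (detergent screen) or 0.0001% Triton X-100 was preincubated with compounds for 15 min at room temperature. Nitrocefin was then added from an 800 uM solution, and hydrolysis was followed at 480 nm.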
The depositor's hits bear a star; ! = repeats disagree; [ ] = dose if it differs, or a comment. Rows were chosen to be rich in hits. Some 3.6% of all compounds tested hit in one or more screens of this group. Calls come from the whole dose curve; as a rule, active = well fitted curve in the direction sought with a large enough effect; inconclusive = small, poorly fitted or top-dose-only effect, or another doubt; inactive = no such curve, though single readings can be large; an effect the other way counts as inactive or inconclusive. Unless noted, % is set by controls: 0 for no effect and ±100 for the full control effect; potency is the fitted concentration of half-maximal effect.

Screening COc1cc(/C=C2/C(=O)N(c3ccc(Br)cc3)N=C2C)cc(OC)c1OC returned Sm TGR block 14%, FBPA Giardia inh 8%, AmpC inh no detg 49% and AmpC inh detg -1%.
COc1ccc(C(CNC(=O)c2cc(C)oc2C)N2CCOCC2)cc1 (stereo not given) was read as Sm TGR block 28µM*, FBPA Giardia inh -7%, AmpC inh no detg 10% and AmpC inh detg -4%.
For Cc1nc(-c2cccnc2)sc1CCNS(=O)(=O)c1ccc(F)cc1 the results were Sm TGR block 1% and AmpC inh detg 3%.
`S=c1[nH]nc(-c2ccc(Cl)cc2)n1/N=C/C=C/c1ccco1` gave Sm TGR block 40µM*, FBPA Giardia inh -1%, AmpC inh no detg 16µM* and AmpC inh detg -6%.
For Cc1ccc(-c2nc(CS(=O)(=O)CC(=O)N3CCOCC3)c(C)o2)cc1 the results were Sm TGR block -35%, AmpC inh no detg 21% and AmpC inh detg 0%.
For Cc1ccccc1-c1nc(CS(=O)(=O)CC(=O)NCCCN2CCCC2=O)c(C)o1 the results were Sm TGR block 20µM*, FBPA Giardia inh 7%, AmpC inh no detg 39% and AmpC inh detg -13%.
For COc1ccc(CCC(C)N2CCC(Oc3ccc(C(=O)N4CCCC4)cc3)CC2)cc1 (stereo not given) the results were Sm TGR block 28µM*, AmpC inh no detg 86% and AmpC inh detg 7%.
For CCCN1C(=O)C(O)(c2c(C)[nH]c3ccccc23)c2ccccc21 (stereo not given) the results were Sm TGR block 45µM*, FBPA Giardia inh -14%, AmpC inh no detg -5% and AmpC inh detg 3%.
`COc1ccc(CCN2C(=O)CC(NC34CC5CC(CC(C5)C3)C4)C2=O)cc1OC` (stereo not given) gave Sm TGR block 40µM*, FBPA Giardia inh 0%, AmpC inh no detg 101% and AmpC inh detg -5%.
For Cc1c2c(=O)n(-c3nc4ccccc4s3)nc-2cc(O)n1Cc1ccccc1 the results were Sm TGR block -7%, FBPA Giardia inh -6%, AmpC inh no detg 16µM* and AmpC inh detg 0%.
CCN(C(=O)Cc1c(C(=O)O)c(C)cn1C)c1cccc(Cl)c1 was read as Sm TGR block 6% and AmpC inh detg 8%.
For COC(=O)c1ccc(C2Nc3c(C)cc(C)cc3C3C=CCC32)cc1 (stereo not given) the results were Sm TGR block 1.1µM* and AmpC inh detg -6%.
Screening Cc1ccc(NC(=O)CN2C(=O)N/C(=C/c3cc(C)n(-c4ccc(C(=O)O)cc4)c3C)C2=O)cc1 returned Sm TGR block 45µM*, FBPA Giardia inh -12%, AmpC inh no detg -19% and AmpC inh detg -3%.
For CC1(C)CC(=O)C(C=NCCN2CCN(C(=O)Cc3ccccc3)CC2)=C(O)C1 the results were Sm TGR block 5%[11.4 µM], FBPA Giardia inh 1%, AmpC inh no detg 32% and AmpC inh detg -18%.
CCOC(=O)C1CCCN(C(=O)c2ccc(C(=O)c3ccccc3)cc2)C1 (stereo not given) was read as Sm TGR block 5%, AmpC inh no detg 0% and AmpC inh detg inconclusive.
For CCOC(=O)c1c(C)[nH]c(C)c1S(=O)(=O)N1CCN(c2ccccc2OC)CC1 the results were Sm TGR block -9% and AmpC inh detg 0%.
Cn1c(-c2ccc(F)cc2)cnc1NCc1ccc(F)cc1F was read as Sm TGR block -18%, FBPA Giardia inh -25%, AmpC inh no detg -19% and AmpC inh detg inconclusive.
For CCOC(=O)CN1C(=O)CN(c2ccc(C)c(C)c2)C1=O the results were Sm TGR block 2%, FBPA Giardia inh -1%, AmpC inh no detg -17% and AmpC inh detg -13%.
`O=C(Oc1ccc2c(=O)c(Cl)coc2c1)c1ccncc1` gave Sm TGR block 8.9µM*, FBPA Giardia inh -2%, AmpC inh no detg 14% and AmpC inh detg inconclusive.
Screening O=C(CCl)N(Cc1ccccc1)c1ccccc1 returned Sm TGR block 5µM*, FBPA Giardia inh -1%, AmpC inh no detg -29% and AmpC inh detg inconclusive.
`CC(=O)Nc1ccc(N2C(=O)CC(Sc3nc(C)cc(C)n3)C2=O)cc1` (stereo not given) gave Sm TGR block 50µM*, FBPA Giardia inh -3%, AmpC inh no detg -22% and AmpC inh detg -8%.
For Cc1nc(Oc2ccc(S(=O)(=O)N3CCOCC3)cc2Cl)c2c3c(sc2n1)CCCC3 the results were Sm TGR block -7%, FBPA Giardia inh 1%, AmpC inh no detg -8% and AmpC inh detg inconclusive.
C#Cc1ccc([C@@H]2C=C(C(=O)N3CCOCC3)O[C@H](OCCCCO)C2)cc1 was read as Sm TGR block inconclusive, FBPA Giardia inh -8%, AmpC inh no detg 75% and AmpC inh detg -1%.
`CCOc1cc(/C=C/c2nc3cc(C)c(C)cc3s2)ccc1OCC(=O)N1CCOCC1` gave Sm TGR block 3%, FBPA Giardia inh -4%, AmpC inh no detg 195% and AmpC inh detg -3%.
`O=C1c2oc3ccccc3c(=O)c2C(c2cccc(O)c2)N1Cc1ccc(F)cc1` (stereo not given) gave Sm TGR block 2% and AmpC inh detg 28%.
For O=C(O)/C=C/C(=O)c1ccc(O)cc1 the results were Sm TGR block 3.2µM*, FBPA Giardia inh -2%, AmpC inh no detg -1% and AmpC inh detg 2%.
`Cc1ccnc2c(N3C(=O)C4C5C=CC(C5)C4(C)C3=O)cccc12` (stereo not given) gave Sm TGR block -2%, FBPA Giardia inh 2%, AmpC inh no detg 7.1µM* and AmpC inh detg inconclusive.
